Experiment [1] can be described thus: qHTS assay to identify small molecule antagonists of the estrogen related receptor (ERR) signaling pathway from Tox21 library - cell viability counter screen (AID 1224834). Note: nearly all actives have a fitted effect of over 30% in size. Note: potency is the fitted concentration of half-maximal effect. A digest of the protocol:
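Fluorescence from CellTiter-Fluor gives the viability read-out, taken 30 min after reagent addition. Before that, ERR cells seeded 6 h earlier were incubated with compounds for 17.5 h at 37 C.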

For experiment [2], the target named is Luciferin 4-monooxygenase (Photinus pyralis) (UniProt P08659). The experiment can be described thus: qHTS assay to identify small molecule inhibitors of firefly luciferase (AID 1224835). Note: nearly all actives have a fitted effect of over 25% in size. Note: potency is the fitted concentration of half-maximal effect. A digest of the protocol:
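Quantitative HTS format; KM concentrations of both substrates. Purified P. pyralis FLuc activity quantified from luminescence images.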
(qHTS replaces the single test concentration by a dilution series.)

Experiment [3] can be described thus: qHTS assay to identify small molecule agonists of the constitutive androstane receptor (CAR) signaling pathway - cell viability counter screen (AID 1224836). Note: nearly all actives have a fitted effect of over 45% in size. Note: potency is the fitted concentration of half-maximal effect. The gist of the method: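 Cell viability multiplexed with the CAR agonist screen: CellTiter-Fluor fluorescence after 23 hr at 37 C. HepG2-CYP2B6-hCAR cells got compounds at 15 concentrations with PK11195 at 0.75 uM final.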

Experiment [4] in a line: qHTS assay to identify small molecule antagonists of the constitutive androstane receptor (CAR) signaling pathway - cell viability counter screen (AID 1224837). Note: nearly all actives have a fitted effect of over 45% in size. Note: potency is the fitted concentration of half-maximal effect. A digest of the protocol:
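HepG2-CYP2B6-hCAR cells, 2500/well, 4 hr pre-incubation; compound titration, 15 conc.; CITCO 50 nM final; 23 hr, 37 C/5% CO2; CellTiter-Fluor, fluorescence intensity.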

Experiment [5] has as its target Nuclear receptor subfamily 1 group I member 3 (Homo sapiens) (UniProt Q14994). As to the kind of experiment: qHTS assay to identify small molecule antagonists of the constitutive androstane receptor (CAR) signaling pathway (AID 1224838).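 Note: HepG2 cells stably expressing hCAR with CYP2B6 luciferase reporter stimulated by CITCO; nearly all actives have a fitted effect of over 40% in size.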 Note: potency is the fitted concentration of half-maximal effect. The gist of the method: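 HepG2-CYP2B6-hCAR cells; 4 h pre-incubation; cpd (15 conc) + CITCO 50 nM final; 24 h, 37 C/5% CO2; ONE-Glo, luminescence.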

The target is the same in experiment [6]. As to the kind of experiment: qHTS assay to identify small molecule agonists of the constitutive androstane receptor (CAR) signaling pathway (AID 1224839).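 Note: HepG2 cells stably carrying human CAR and a CYP2B6 luciferase reporter; nearly all actives have a fitted effect of over 15% in size.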 A digest of the protocol: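 Luminescent ONE-Glo read-out after 24 hr, 37 C exposure of double-stable HepG2-CYP2B6-hCAR reporter cells to a 15-point compound series, in the presence of 0.75 uM PK11195 (final).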

Experiment [7] is described as follows: qHTS assay to identify small molecule antagonists of the estrogen related receptor signaling pathway with the pleiotropic PPARgamma coactivator (PGC) from Tox21 10K library - cell viability counter screen (AID 1224840; active = well fitted cell-killing curve with a large enough effect in the repeat runs, not every such curve was filed as active; note: nearly all actives have a fitted effect of over 40% in size; note: potency is the fitted concentration of half-maximal effect). The gist of the method:
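PGC/ERR cells, 2,000/well; 6 h pre-incubation 37 C/5% CO2; cpd in DMSO via pin tool; 17.5 h 37 C; CellTiter-Fluor, 30 min; fluorescence.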

The nature of experiment [8]: qHTS assay to identify small molecule antagonists of the estrogen related receptor signaling pathway with the pleiotropic PPARgamma coactivator (PGC) from Tox21 10K library (AID 1224841; call rule not given here; note: actives are mostly falling curves and most rising ones were filed inactive; nearly all actives have a fitted effect of over 50% in size; note: potency is the fitted concentration of half-maximal effect). A digest of the protocol: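 PGC/ERR cell line, 2,000 cells/well; 6 h pre-incubation 37 C/5% CO2; compounds (DMSO) pinned in; 18 h, 37 C; One-Glo, 30 min RT; luminescence.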
Experiment [9] in a line: qHTS assay to identify small molecule agonists of the estrogen related receptor signaling pathway with the pleiotropic PPARgamma coactivator (PGC) from Tox21 10K library (AID 1224842). Note: nearly all actives have a fitted effect of over 15% in size. The gist of the method:
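PGC/ERR reporter cells (NTP line) were seeded 2,000 per well, rested 6 h at 37 C/5% CO2, then pin-dosed with compounds in DMSO for 18 h at 37 C; luciferase read by One-Glo luminescence after 30 min at room temperature.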

Experiment [10] deals with Thyrotropin receptor (Homo sapiens) (UniProt P16473). The experiment can be described thus: qHTS assay to identify small molecule agonists of the thyroid stimulating hormone receptor (TSHR) signaling pathway (AID 1224843; calls by dose curve; note: nearly all actives have a fitted effect of over 45% in size). A digest of the protocol:
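Cell line HEK293 with TSHR; density 800/well. Exposure 30 min RT. Readout HTRF cAMP (cAMP-d2/anti-cAMP-cryptate), 1 h RT before reading.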

The nature of experiment [11]: qHTS assay to identify small molecule agonists of the hypoxia (HIF-1) signaling pathway - cell viability counter screen (AID 1224844; calls by dose curve; note: nearly all actives have a fitted effect of over 50% in size). The gist of the method: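 ME-180 HRE-bla cells, 2,000/well, 0.5% dialyzed FBS; 5 hr settle, 17 hr compound at 37C/5% CO2; CCF4-AM reporter read first, then CellTiter-Glo luminescence after 30 min RT.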
The nature of experiment [12]: qHTS assay to identify small molecule agonists of H2AX (AID 1224845; active = well fitted activation curve with a large enough effect in the signal ratio in the repeat runs, not every such curve was filed as active; the % refers to the signal ratio). A digest of the protocol: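 Wild-type CHO-K1 cells plated overnight, then exposed 3 hr at 37C to compounds at 15 concentrations (0.76% DMSO). Lysed, then HTRF anti-pH2AX(S139)-cryptate/anti-H2AX-d2 detection after 24 hr at room temperature; emissions 665 and 620 nm.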
Experiment [13] is described as follows: qHTS assay to identify small molecule agonists of the hypoxia (HIF-1) signaling pathway (AID 1224846; active = well fitted activation curve with a large enough effect in the signal ratio in the repeat runs, not every such curve was filed as active; the % refers to the signal ratio). A digest of the protocol: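 Cell line: CellSensor HRE-bla ME-180; 2,000 cells/well; 0.5% dialyzed FBS; 5 h preincubation; DMSO compound pin transfer; 17 h, 37C, 5% CO2; CCF4-AM added; bla FRET signal scored for activation.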
The nature of experiment [14]: qHTS assay to identify small molecule antagonists of the estrogen related receptor (ERR) signaling pathway from Tox21 library (AID 1224848). Note: nearly all actives have a fitted effect of over 50% in size. Note: potency is the fitted concentration of half-maximal effect. The gist of the method:
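Screening used an ERR reporter line supplied by NTP, exposed for 18 h at 37 C to library compounds delivered in DMSO. Signal was luciferase luminescence developed with ONE-Glo at room temperature for 30 min.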

A short description of experiment [15]: qHTS assay to identify small molecule agonists of the estrogen related receptor (ERR) signaling pathway from Tox21 library (AID 1224849; calls by dose curve; note: nearly all actives have a fitted effect of over 15% in size). The following applies: ERR reporter cell line, ONE-Glo luciferase, 18 h. The gist of the method: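 ERR cells, 6 h pre-incubation 37 C/5% CO2; cpd in DMSO pinned; 18 h 37 C; ONE-Glo added, 30 min RT; luminescence read. Agonist mode, qHTS.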

Experiment [16] can be described thus: qHTS RealTime-Glo MT Cell Viability Assay in HepG2 cells - 24 hour (AID 1224867). Note: nearly all actives have a fitted effect of over 50% in size. A digest of the protocol: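 Tox21 10K library screened in qHTS format on HepG2 cells carrying RealTime-Glo reagents. Compounds were added after a 5 h preincubation, and the luminescent signal from continuous culture was measured repeatedly during 40 h treatment.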
Experiment [17] can be described thus: qHTS RealTime-Glo MT Cell Viability Assay in HEK293 cells - 32 hour (AID 1224868). A digest of the protocol: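 Luminescence generated by NanoLuc from substrate produced by living HEK293 cells served as the viability signal. Each value reflects the reading at its stated time point during continuous 40 h compound exposure at 37 C.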
The nature of experiment [18]: A CellTox Green Cytotoxicity Assay to monitor cytotoxicity in HEK293 cells - 0 hour (AID 1224869). Note: nearly all actives have a fitted effect of over 50% in size. A digest of the protocol:
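Nonlytic real-time cytotoxicity: HEK293 + CellTox Green reagent plated, 5 h preincubation, pintool compound addition (23 nL in DMSO), 37 C for 40 h, fluorescence measured at successive time points.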

Experiment [19] can be described thus: qHTS RealTime-Glo MT Cell Viability Assay in HepG2 cells - 40 hour (AID 1224870). Note: nearly all actives have a fitted effect of over 50% in size. A digest of the protocol:
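HepG2 cells mixed with RealTime-Glo MT reagents (NanoLuc plus cell-permeant prosubstrate) were seeded at 600 cells/well, incubated 5 h at 37 C/5% CO2, then pinned with compounds in DMSO; nonlytic luminescence tracked viability during 40 h treatment.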

Experiment [20] in a line: qHTS assay to identify small molecule agonists of H2AX - cell viability counter screen (AID 1224847; calls by dose curve; note: top concentration of the series differs between compounds; nearly all actives have a fitted effect of over 30% in size). The gist of the method:
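Counter-screen for viability: CellTiter-Glo ATP luminescence read after 3 h compound treatment (15-point titration, 0.76% DMSO final) of CHO-K1 cells at 37C, with 30 min room-temperature reagent incubation.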

Values without a mark were called inactive. Records with an inconclusive call do not appear. The source made the active and inactive calls. Unless noted, calls come from the whole dose curve; as a rule, active = well fitted curve in the direction sought with a large enough effect in the repeat runs; inconclusive = weak or mixed curves; inactive = no such curve, though single readings can be large; an effect the other way counts as inactive or inconclusive.
% is set by controls: 0 for no effect and ±100 for the full control effect.

Chain of Nuclear receptor subfamily 1 group I member 3 (Homo sapiens) (Q14994 whole entry, looked up): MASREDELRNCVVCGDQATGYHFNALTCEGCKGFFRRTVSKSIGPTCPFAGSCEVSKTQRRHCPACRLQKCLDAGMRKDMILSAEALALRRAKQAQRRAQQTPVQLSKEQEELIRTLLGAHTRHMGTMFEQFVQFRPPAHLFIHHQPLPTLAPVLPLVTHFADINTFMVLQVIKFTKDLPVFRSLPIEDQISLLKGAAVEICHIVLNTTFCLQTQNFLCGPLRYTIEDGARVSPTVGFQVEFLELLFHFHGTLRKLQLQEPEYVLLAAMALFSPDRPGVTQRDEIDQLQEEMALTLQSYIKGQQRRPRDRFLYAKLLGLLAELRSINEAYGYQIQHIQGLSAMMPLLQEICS
Chain of Thyrotropin receptor (Homo sapiens) (P16473 whole entry, looked up): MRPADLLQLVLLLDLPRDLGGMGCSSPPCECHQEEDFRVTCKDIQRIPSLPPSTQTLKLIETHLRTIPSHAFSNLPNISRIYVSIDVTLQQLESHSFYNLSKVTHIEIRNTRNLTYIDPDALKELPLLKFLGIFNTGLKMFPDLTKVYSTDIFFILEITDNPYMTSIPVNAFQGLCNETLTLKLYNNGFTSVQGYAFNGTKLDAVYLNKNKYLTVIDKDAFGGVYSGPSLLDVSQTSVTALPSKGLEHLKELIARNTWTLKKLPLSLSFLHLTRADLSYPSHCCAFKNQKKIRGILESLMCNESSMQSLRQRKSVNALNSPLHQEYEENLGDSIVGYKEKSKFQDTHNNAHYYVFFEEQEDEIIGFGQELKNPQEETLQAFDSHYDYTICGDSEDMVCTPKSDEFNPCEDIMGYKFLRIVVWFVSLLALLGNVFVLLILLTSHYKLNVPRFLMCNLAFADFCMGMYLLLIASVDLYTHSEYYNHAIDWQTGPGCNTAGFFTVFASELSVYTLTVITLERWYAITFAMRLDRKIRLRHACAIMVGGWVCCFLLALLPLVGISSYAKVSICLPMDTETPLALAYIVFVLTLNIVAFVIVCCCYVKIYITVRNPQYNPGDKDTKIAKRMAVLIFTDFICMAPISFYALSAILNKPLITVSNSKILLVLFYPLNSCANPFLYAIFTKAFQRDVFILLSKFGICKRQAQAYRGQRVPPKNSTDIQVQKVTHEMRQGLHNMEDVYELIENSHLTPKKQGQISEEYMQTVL
Chain of Luciferin 4-monooxygenase (Photinus pyralis) (P08659 whole entry, looked up): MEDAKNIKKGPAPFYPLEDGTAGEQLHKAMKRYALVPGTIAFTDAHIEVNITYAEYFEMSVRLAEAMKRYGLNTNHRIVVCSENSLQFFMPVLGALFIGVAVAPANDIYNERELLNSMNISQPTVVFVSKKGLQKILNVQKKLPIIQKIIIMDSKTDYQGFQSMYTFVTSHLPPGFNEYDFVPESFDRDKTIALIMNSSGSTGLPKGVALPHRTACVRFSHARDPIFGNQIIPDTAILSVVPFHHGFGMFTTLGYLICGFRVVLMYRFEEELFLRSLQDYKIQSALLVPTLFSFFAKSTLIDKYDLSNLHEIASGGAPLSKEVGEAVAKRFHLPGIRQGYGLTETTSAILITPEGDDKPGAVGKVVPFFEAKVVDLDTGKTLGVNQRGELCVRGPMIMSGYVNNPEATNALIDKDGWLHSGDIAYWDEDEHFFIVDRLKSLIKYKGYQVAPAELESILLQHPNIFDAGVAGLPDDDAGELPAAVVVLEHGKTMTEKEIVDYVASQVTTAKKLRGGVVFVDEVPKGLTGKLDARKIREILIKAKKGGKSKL

Consider `CN(C)Cc1ccccc1O`, for which the Potency result in experiment [1], in experiment [2], in experiment [3], in experiment [4], in experiment [5] and in [6] was “inactive” throughout. Besides, the Potency result in experiment [7], in experiment [8], in experiment [9], in [10], in [11] and in [12] was “inactive” throughout. The Potency entry in experiment [13], in experiment [14], in [16], in experiment [17], in experiment [18] and in experiment [19] was “inactive” throughout. For the same compound, in [15] (at 92.4 µM (top of the series)), the activity change, positive = activation was 0.52%.

As to `CCN(CC)c1ccc2c(-c3ccc(S(=O)(=O)O)cc3S(=O)(=O)[O-])c3ccc(=[N+](CC)CC)cc-3oc2c1`, the Potency is 22.4 µM (active) in experiment [1]; 26 µM (active) in [2]; 31.6 µM (active) in experiment [3]; 28.2 µM (active) in experiment [4]; 28.2 µM (active) in [5]; 28.2 µM (active) in [7]. Besides, the Potency was 28.2 µM (active) in experiment [8] and 35.5 µM (active) in [14]. Also, the Potency result in experiment [6], in experiment [9], in [11], in [13], in experiment [16] and in [17] was “inactive” throughout. Further, the Potency entry in [19] was “inactive”. Besides, in [15] (at 92.4 µM (top of the series)), the activity change, positive = activation was -38.9%.

On to `Cc1cc(-n2nc3ccc(Cl)cc3n2)c(O)c(C(C)(C)C)c1`, for which the Potency entry in [1], in [2], in experiment [3], in experiment [4], in experiment [5] and in experiment [6] was “inactive” in each case. Also, the Potency result in experiment [7], in experiment [8], in [9], in [10], in [12] and in experiment [14] was “inactive” throughout. Moreover, the Potency result in [16], in [17], in experiment [18] and in experiment [19] was “inactive” each time. Also, the activity change, positive = activation in [15] (at 42.5 µM (top of the series)) was 2.34%.

`C#C[C@]1(O)CC[C@H]2[C@@H]3[C@H](C)CC4=C(CCC(=O)C4)[C@H]3CC[C@@]21C`: the Potency result in experiment [1], in [2], in experiment [3], in experiment [4], in [5] and in [6] was “inactive” in each case. Also, the Potency entry in experiment [7], in experiment [9], in [11], in [13], in experiment [16] and in experiment [17] was “inactive” throughout. For the same compound, the Potency entry in experiment [18] is “inactive”. Further, the Potency in experiment [14] was 23.7 µM (active). Besides, in experiment [15] (at 42.5 µM (top of the series)), the activity change, positive = activation was -32.4%.

For the compound `CCCCCCCCCCCC(=O)OCC(C)OC(=O)CCCCC(=O)O` (stereo not given), the Potency result in experiment [1], in [2], in experiment [3], in experiment [4], in experiment [5] and in [6] was “inactive” throughout. The Potency result in [7], in experiment [9], in experiment [10], in experiment [11], in [12] and in experiment [20] was “inactive” in each case. Further, the Potency result in [14], in experiment [16] and in experiment [17] was “inactive” each time. Besides, the activity change, positive = activation in experiment [15] (at 42.5 µM (top of the series)) is -2.88%.

Turning to `O=C(O)CCN(C1(C(=O)NO)CCCC1)S(=O)(=O)c1ccc(Oc2ccc(F)cc2)cc1`, the Potency result in [1], in experiment [2], in [3], in [4], in experiment [5] and in [6] was “inactive” in each case. The Potency result in experiment [7], in experiment [8], in experiment [9], in experiment [10], in [11] and in experiment [12] was “inactive” throughout. For the same compound, the Potency entry in experiment [13], in experiment [20], in [14], in experiment [16], in [17] and in experiment [18] was “inactive” in each case. The activity change, positive = activation in experiment [15] (at 92.4 µM (top of the series)) was 4.9%.

Turning to `C=C(C)C(=O)OCCCCCCCCCC`, the Potency result in experiment [1], in experiment [2], in experiment [3], in experiment [4], in [5] and in experiment [6] was “inactive” each time. For the same compound, the Potency result in [7], in experiment [8], in experiment [9], in experiment [10], in experiment [11] and in [13] was “inactive” in each case. For the same compound, the Potency result in experiment [14], in experiment [16], in [17], in experiment [18] and in [19] was “inactive” in each case. In addition, in experiment [15] (at 92.4 µM (top of the series)), the activity change, positive = activation is 2.01%.

For the origin of these results see PubChem BioAssay (Tox21).
